PubChem BioAssay AID893 (National Center for Advancing Translational Sciences (NCATS), 2007)
Where “and” joins values, the source holds several entries; their conditions need not be identical. Equal entries are not always repeated. Out of some 75,000 compounds screened, about 5,700 (7.6%) were called active. Inconclusive results (about 7%) are left out. Calls follow the shape of the dose curve; as a rule, active = well fitted inhibition curve with a large enough effect; inconclusive = small, poorly fitted or top-dose-only effect; inactive = no such curve, though single readings can be large or run the other way. What follows is part of a selection rich in actives, with near analogues and random picks from the rest.

The compounds below were run against 3-hydroxyacyl-CoA dehydrogenase type-2 (Homo sapiens) (UniProt Q99714) (assay: qHTS Assay for Inhibitors of HSD17B4, hydroxysteroid (17-beta) dehydrogenase 4). Conditions: recombinant HSD17B10, NADH fluorescence kinetic; series mostly up to 57.1 µM; activity change, negative = inhibition: at the top concentration.
Text: Assay Overview: NIH Molecular Libraries Screening Centers Network [MLSCN] NIH Chemical Genomics Center [NCGC] Structural Genomics Consortium [SGC] Grant number: None HADH2: Hydroxyacyl-Coenzyme A dehydrogenase, type II, was supplied by researchers at the Structural Genomics Consortium, Oxford University lab (PI Udo Oppermann). The mitochondrial enzyme 17-hydroxysteroid dehydrogenase type 10 (HSD17-10) previously classified as type II hydroxyacyl-CoA dehydrogenase (HADH2) catalyzes the NAD+ dependent oxidation of a variety of substrates including acyl-CoAs, androgens and neurosteroids as well as bile acids(Shafqat N, Marschall HU, Filling C, et al. Biochemical Journal. 2003;376(Pt 1):49-60). […] The enzyme was produced by E.coli fermentation as His-tagged recombinant for the purpose of X-ray structure determination, and had been mass-spectrometry characterized. Inhibition of HADH2 activity was screened by utilizing beta-hydroxybutyryl coenzyme A as an electron donor and NAD+ as an electron acceptor/cofactor. An increase in the fluorescence intensity due to conversion of NAD+ to NADH was used to measure the enzyme activity.
Assay Protocol: Buffer: 100 mM Tris-HCl pH 9.0, containing 0.01 % Tween-20. Reagents/Controls: Buffer in columns 3 and 4 as negative control (no enzyme). Substrate/cofactor solution: 1 mM NAD+ and 90 uM beta-hydroxybutyryl coenzyme A (Sigma-Aldrich, St. Louis, MO) final concentrations dispensed throughout the plate. Enzyme: 20 nM HADH2 final concentration in columns 1, 2, 5-48. Column 1 is neutral (100% activity). Column 2 contained titration of apomorphine (Sigma-Aldrich, A 4393, PubChem CID 2215, top concentration 500 uM, then 1:2 dilution in duplicate) Assay Steps: Three uL of enzyme were dispensed to 1536-well Greiner black solid bottom plates. Compounds and controls (23 nL) were transferred via Kalypsys PinTool. The plates were incubated for 15 min at room temperature, and then 1 uL of substrate/cofactor solution was added to start the reaction. The plates were immediately transferred to and read every 30 seconds for 4 min on ViewLux High-throughput CCD imager (Perkin-Elmer) using 360 nm excitation and 450 nm emission fluorescence protocol. The fluorescence intensity difference between the last and the first time points was used to compute reaction progress.
% is scaled to controls: 0 for no effect and ±100 for the full control effect; potency is read from the fitted curve at half-maximal effect.
Also: nearly all actives have a fitted effect of over 70% in size.

Activity change, negative = inhibition, inactive:
Cc1ccc(C)c(S(=O)(=O)n2cnc3ccccc32)c1 -2.14%, CC(C)CO/N=C1/C[C@@H](O)[C@@H](O)[C@@H]2[C@@H]3C(=O)N(C[C@@H]4CCCO4)C(=O)[C@H]3CC[C@@H]12 9.42% [at 11.4 µM], COC(=O)[C@@H]1CC[C@H](C)[C@@H](c2ccc(C)cc2)N1C(=O)c1ccc(/C=N\O[C@@H](C)c2cn([C@H](CO)Cc3ccccc3)nn2)cc1 -0.702% [at 11.4 µM] and -3.31% [at 11.4 µM], CC(C)CCNC(=O)CCNS(=O)(=O)c1ccc(Cl)cc1 10.5%, CC(=O)CC(C)C 5.18%, CCc1c(O)nc(SCC(=O)N2CCCCC2)n(-c2ccccc2C)c1=O 7.14%, O=C(CS(=O)(=O)Cc1ccccc1)NCC1CCCO1 (configuration not stated) 2.9%, CC/C(=N\O)C(C)(C)/[N+]([O-])=C/c1ccc(Br)cc1 15.6%, CN1CCc2[nH]nc(-c3n[nH]c4c3CN(C)CC4)c2C1 4.35% [at 11.4 µM], COC(=O)C1=C(C)N(C)C(C)=C(C(=O)OC)C1c1cccc(Br)c1 -5.98%, CN1CC(=O)N=C1N -0.833%, O=C(CCSCCc1ccccn1)Nc1nccs1 -2.41%, COc1ccc(CCN(Cc2cc3cccc(C)c3[nH]c2=O)C(=O)N2CCCC2)cc1OC -9.05%, CN1C(C)(C)CC(NC(=O)CCC(=O)NC2CC(C)(C)N(C)C(C)(C)C2)CC1(C)C 2.35%, Cc1nc2cc(S(=O)(=O)C(F)(F)F)ccc2s1 -3.67%, Oc1ccc2c(c1)OCC1c3cc4c(cc3OC21)OCO4 (configuration not stated) -0.88%, CCN(CCCCOC(=O)c1ccc(OC)c(OC)c1)C(C)Cc1ccc(OC)cc1 (configuration not stated) -2.4%, COc1ccc(-c2c3c(=O)n(C)c(=O)n(C)c3cn2-c2cccc(OC)c2)cc1 3.18%, O=C(CSc1nnc(-c2ccccc2)o1)N1CCOCC1 11%, O=C1c2oc3ccccc3c(=O)c2C(c2cccc(O)c2)N1c1ccccn1 (configuration not stated) -1.25%, CCC(C)(C(=O)NC1CCCC1)N(C(=O)CNC(C)=O)c1ccc(C)cc1 (configuration not stated) -3.05%, CCC(c1nnnn1Cc1ccccc1)N(Cc1cc2cc(OC)ccc2[nH]c1=O)CC1CCCO1 (configuration not stated) -14.7%, COC(=O)C(C(=O)OC)[C@@H]1CCCC(=O)C1 8.89% [at 11.4 µM], Cc1ccc2c(c1)N(CCCC(=O)NCc1cccnc1)C(=O)CO2 -1.27%, O=c1c2ccccc2oc2nc(C3CCCCC3)n(Cc3ccco3)c(=O)c12 -7.64%, OC(COc1ccccc1)Cn1cc(Br)cn1 (configuration not stated) 7.04%, O=C(O)CCC(=O)NCc1ccc2[nH]c3c(c2c1)CCCC3 -16.9%, CCN(CC)c1ccc2oc(=O)c(C)nc2c1 -25.8%, Cc1ccc(S(=O)(=O)N2C3C=CC(C3)C2C(=O)O)cc1 (configuration not stated) 6.36%, CCCc1[nH]nc2c1C(C1CC=CCC1)C(C#N)=C(N)O2 (configuration not stated) -17.4%, COc1ccc(S(=O)(=O)N2CCC(C(=O)N3CCOCC3)CC2)cc1OC 7.24%, CC1C(O)CC2C(C(=O)O)=CO[C@@H](O[C@H]3OC(CO)C(O)C(O)C3O)C21 (some centres not stated) -1.35%, CN1CCN(c2cc(=O)n(-c3ccc(Cl)cc3)c(=O)[nH]2)CC1 -5.62%, CC(C)(O/N=C(\C(=O)N[C@@H]1C(=O)N2C(C(=O)[O-])=C(C[n+]3ccccc3)CS[C@@H]12)c1csc(N)n1)C(=O)O -25.6% [at 25.6 µM], Brc1cc(Br)c(Oc2cc(Br)c(Br)cc2Br)cc1Br -9.08%, C=CCn1c(SCc2cc(C(=O)OC)c(C)o2)nnc1-c1ccncc1 -12.7%, CCOc1ccc(N2C(=O)CC(N(O)c3ccccc3)C2=O)cc1 (configuration not stated) 7.88%, O=C(Oc1cc(OC(=O)c2ccccc2)c2c(c1)OC(c1ccc(OC(=O)c3ccccc3)c(OC(=O)c3ccccc3)c1)[C@@H](OC(=O)c1ccccc1)C2)c1ccccc1 (some centres not stated) -0.411%, COC(=O)c1cn(C)c2ccc(S(=O)(=O)N3CC(C)CC(C)C3)cc2c1=O (configuration not stated) 7.23%, COc1ccc(S(=O)(=O)N2CCC(C(=O)N3CCc4ccccc4C3)CC2)cc1OC -13.7%, CC(=O)Nc1ccc(N2CCOCC2)c(C(=O)Nc2cccc(C)c2)c1 3.99%, CC(=O)NCCc1ccc(S(=O)(=O)N(C)C2CCS(=O)(=O)C2)cc1 (configuration not stated) -5.85%, COCCn1c(=O)c(CCc2ccccc2)nc2cncnc21 3.41%, COc1ccc(N2CCN(C(c3cc4ccc(C)cc4[nH]c3=O)c3nnnn3C3CCCC3)CC2)cc1 (configuration not stated) -0.718%, CCN(CC(=O)NCc1cccs1)c1nnnn1-c1ccccc1 18.2%, CCn1c(COc2cccc(OC)c2)nnc1SCC(=O)N1CCOCC1 -0.496%, CC(C)(C)[Si](OCC[C@@H]1C[C@@]1(C)[C@@H](NP(=O)(c1ccccc1)c1ccccc1)c1ccccc1)(c1ccccc1)c1ccccc1 -19.1%, O=C1C(c2ccccn2)=[N+]([O-])c2ccccc21 -0.52%, O=C(CSc1nc(-c2ccco2)cc(C(F)(F)F)n1)NCc1cccs1 -24.8%, CC12CN3CC(C)(CN(C1)C3c1ccc(Cl)cc1Cl)C2=O (configuration not stated) 4.79%, CCOC(=O)N1CCN(C(=O)c2cc3c(-c4ccc(Cl)cc4)nn(C)c3s2)CC1 5.07%, COc1ccc(N)c(OC)c1 3.29%, c1coc(-c2nc3nc4ccccc4n3nc2-c2ccco2)c1 -11.6%, c1csc(-c2nc(-c3ccncc3)no2)c1 6.88%, COc1cccc(N2CCN(C3CC(=O)N(c4ccc(Cl)cc4)C3=O)CC2)c1 (configuration not stated) -12.5%, CSCC[C@H](NC(=O)NCCc1ccc(F)cc1)C(=O)O 7.27%, O=c1c2[nH]c3ccc(Cl)cc3c2ncn1Cc1ccccn1 -4.52%, COC1C[C@@H](O[C@@H]2C(C)C(=O)OC(C)C(C)C(O)C(C)C(=O)[C@@]3(CO3)CC(C)C(OC3OC(C)CC(N(C)C)C3O)C2C)OC(C)[C@@H]1O (some centres not stated) -6.38%, Cc1ccc(CNC(=O)C2CCCN(S(C)(=O)=O)C2)cc1 (configuration not stated) 6.68%, CCOC(=O)NCc1ccc2c(c1)OCO2 -1.13%, COc1ccc(N2C(=O)CCC(C(=O)Nc3ccccn3)C2c2ccc(OC)c(OC)c2)cc1 (configuration not stated) 16.6%, COc1ccccc1N1CCN(C(=O)CSc2nnc(-c3ccoc3C)o2)CC1 -20.2%, O=C(CN1C2CCC1CC(NC(=O)C1CC1)C2)NCc1ccccc1 (configuration not stated) 1.53%, CCOc1cccc(C(=O)Nc2cccnc2)c1 8.63%, CCOC(=O)Cn1c(CN(Cc2ccccc2)Cc2ccccc2)nc2c1c(=O)[nH]c(=O)n2C 2.66%, CC(C)c1ccc2c([Si](C)(C)C)c3c(nc2c1)-c1cccc(=O)n1C3 -7.17%, N#Cc1nc(Cc2ccccc2)oc1NCCc1ccccc1 -12.5%, O=C1NC(=O)[C@@](Cc2ccccc2)(c2cccnc2)N1 -1.35% [at 11.4 µM], Cc1ccc(C(=O)COc2cccc(NC(=O)c3ccco3)c2)cc1 -14.7%, Nc1cc(=O)nc(SCc2ccccc2)n1Cc1ccco1 -1.73%, C[C@@H](Nc1nc(-c2ccccc2)nc2c1oc1ccccc12)C(=O)O -5.05%, COC(=O)N1CCC2(CCCN(c3ccncc3)C2)CC1 1.52%, COc1ccc(CCn2c(-c3ccco3)nc3nc4ccccc4nc32)cc1OC -12.8%, COC(=O)[C@@H]1C[C@@]2(O)[C@H](O)[C@H](O)[C@H](O)C[C@H]2N1Cc1ccc(C(C)(C)C)cc1 3.75%, O=C1OC(C(O)CO)C(O)=C1O (configuration not stated) 7.41%, Cc1c2cn[nH]c(=O)c2c(C)n1Cc1ccc(F)cc1 -2.15%, CSc1cccc(NC(=O)CSc2ccccc2)c1 -27.3%, CCc1ccc(N(CC)c2ncnc3nc[nH]c23)cc1 5.77%, CC(C)N(CCNC(=O)c1ccc(-n2c(=O)c(=O)[nH]c3ccccc32)cc1)C(C)C 3.88%, CC1Cn2c(nnc2-c2cccs2)S1 (configuration not stated) -1.46%, Cc1ccc(Nc2cc(=O)n(C3CCCCC3)c(=O)[nH]2)cc1C 0.726%, CCCn1c(C(O)c2ccc(OCC)cc2)nc2ccccc21 (configuration not stated) 4.24%

Potency, active:
CC(C)c1ccc2c(c1)c(SC(C)(C)C)c(CC(C)(C)C(=O)O)n2Cc1ccc(Cl)cc1 10 µM and 3.98 µM, COc1ccc2[nH]c3c(=O)n(Cc4ccco4)cnc3c2c1 3.16 µM, CCc1ccc2oc(-c3ccc(N)cc3)nc2c1 25.1 µM, COc1ccc(C(=O)NCc2cn3ccccc3n2)cc1 31.6 µM, CCn1c2c(c3ccc(OC)cc31)CCCC2=O 25.1 µM, CCOc1ccc(CCNC(=O)C2CCN(c3ccc(N4CCOCC4)nn3)CC2)cc1OCC 25.1 µM, COc1ccc(OC)c(Nc2nc(-c3ccc(O)c(O)c3)cs2)c1 7.94 µM, Cn1c(-c2ccc(C(=O)c3ccccc3)s2)nc2ccccc21 25.1 µM, CSc1sc(C)cc1C1C(C#N)=C(N)N(c2cccnc2)C2=C1C(=O)CCC2 (configuration not stated) 15.8 µM, Cc1nc2cnc(N3CCN(C)CC3)nc2n(CCC#N)c1=O 31.6 µM, Cc1ccc(S(=O)(=O)C(C#N)c2nc3ccccc3nc2N2CCCC2)cc1C (configuration not stated) 31.6 µM, CCCCc1cc(=O)oc2cc(C)cc(OCc3nn[nH]n3)c12 31.6 µM, O=C(COc1ccc2c3c(c(=O)oc2c1)CCC3)NC1CCCCC1 31.6 µM, Cc1cc(N2CCCCC2)nc2ccc(Cc3ccc4nc(N5CCCCC5)cc(C)c4c3)cc12 3.16 µM, Cc1csc(-c2nc3ccccc3n2C)n1 31.6 µM, COc1cc2cc(CN(CCN3CCCC3)C(=O)Nc3ccccc3Cl)c(=O)[nH]c2cc1OC 25.1 µM, CCc1c(C)nc2cc(-c3cccs3)[nH]n2c1=O 31.6 µM, CCN1CCCC1CNc1ncnc2c1[nH]c1ccc(F)cc12 (configuration not stated) 31.6 µM, Cc1ccc2c(CSc3nncs3)cc(=O)oc2c1 12.6 µM, Cc1ccsc1-c1nc(CSCC(=O)NCCN2CCCC2)c(C)o1 31.6 µM
